The list is not random: actives were taken first. Their share in the collection is about 3.2%.
TbPYK inhibitor: qHTS of Trypanosoma Brucei Inhibitors; pyruvate kinase (Trypanosoma brucei), Q57TT1; TbPYK enzyme, Kinase-Glo Plus ATP luminescence, 45 min; Potency, µM (top dose mostly 76.8 µM), for inactives: top-dose activity, negative = inhibition, actives largely listed as inhibitors; hit rate 0.12% among 410,000; further: nearly all actives have a fitted effect of over 50% in size
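In this concentration-response screen, enzyme-free wells defined baseline while DMSO plates tracked drift. Each reaction combined TbPYK, substrate, compound and 130 uM ADP for 45 min at room temperature. Kinase-Glo Plus luminescence gave the signal.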
LmPK inh: qHTS Assay for Inhibitors of Leishmania Mexicana Pyruvate Kinase (LmPK). Q27686. purified LmPK, Kinase-Glo ATP luminescence, 1 h. Potency, µM (series often up to 57.5 µM), for inactives: at the top dose activity change, negative = inhibition, most hits filed as inhibitors. hit rate 0.37% among 290,000. AID 1721, 2009
Target sequence (Q27686 whole entry, looked up): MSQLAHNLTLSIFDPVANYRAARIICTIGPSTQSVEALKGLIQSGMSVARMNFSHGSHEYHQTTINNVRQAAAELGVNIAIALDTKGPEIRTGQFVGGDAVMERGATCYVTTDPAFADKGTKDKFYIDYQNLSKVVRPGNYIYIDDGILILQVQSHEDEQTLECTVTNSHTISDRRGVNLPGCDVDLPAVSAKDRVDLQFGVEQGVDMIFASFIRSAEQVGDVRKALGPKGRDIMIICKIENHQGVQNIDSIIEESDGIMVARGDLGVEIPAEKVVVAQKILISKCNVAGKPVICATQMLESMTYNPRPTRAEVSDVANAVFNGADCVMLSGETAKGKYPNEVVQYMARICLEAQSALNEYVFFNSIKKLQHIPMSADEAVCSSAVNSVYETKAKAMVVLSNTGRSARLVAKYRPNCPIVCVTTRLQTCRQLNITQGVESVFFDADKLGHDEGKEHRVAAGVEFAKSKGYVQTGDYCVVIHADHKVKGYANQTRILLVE
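0.1 nM LmPK, 0.5 mM PEP, 0.1 mM ADP; 50 mM imidazole pH 7.2, 7 mM MgCl2, 50 mM KCl; 1 h RT. Kinase-Glo luminescence readout, normalized to no-enzyme (full inhibition) and uninhibited wells.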
RE007 growth inh: qHTS Assay for Inhibitors of the HIV-1 protein Vpr | hit rate 0.21% among 360,000 | S. pombe RE007 Vpr strain, BacTiter-Glo ATP luminescence, 24 h | Potency, µM (top dose mostly 92.2 µM), inactives show at the highest dose activity change, negative = less growth, actives largely listed as inhibitors; active means well fitted falling curve with a large enough effect; inconclusive means small, poorly fitted or top-dose-only effect; inactive means no such curve, though single readings can be large or run the other way; further: nearly all actives have a fitted effect of over 50% in size
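Fission yeast strain RE007, carrying one chromosomally integrated HIV-1 vpr copy, was seeded at OD 0.01 in PMG+AL medium with 23 nL pinned compound. After 24 h at 30 °C and 99% humidity, viability was read by BacTiter-Glo luminescence.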
Sm TGR block: qHTS Assay for the Inhibitors of Schistosoma Mansoni Peroxiredoxins; Schistosoma mansoni thioredoxin glutathione reductase (TGR), Q962Y6; Potency, µM (titrated, usually from 114 µM), for inactives: top-dose activity change, negative = inhibition, usual class: inhibitors; purified TGR, DTNB reduction, TNB absorbance 405 nm; hit rate 3% among 360,000; further: nearly all actives have a fitted effect of over 60% in size
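First, TGR (20 nM dispensed) and NADPH were mixed with compound. Second, a 15 min room-temperature incubation followed. Third, further NADPH and then DTNB were added to start the reaction. Finally, TNB absorbance was monitored kinetically.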
AMA1-RON2 inh: qHTS for Inhibitors of AMA1-RON; Towards Development of Antimalarial Drug Lead: Primary Screen. hit rate 0.2% among 360,000. Potency, µM (highest dose often 58.2 µM), without a hit: at the top dose activity change, negative = inhibition, actives largely listed as inhibitors. AlphaScreen AMA1-biotinylated RON2 peptide binding. Plasmodium falciparum AMA1 (3D7) - RON2 peptide interaction. AID 720542, 2013;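 further: 0% = vehicle wells and -100% = peptide control; nearly all actives have a fitted effect of over 45% in size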
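AMA1 (3D7) with his tag at 25 nM final met compounds first, then biotinylated RON2 peptide at 25 nM; detection used donor plus acceptor beads, 10 µg/mL apiece, read by AlphaScreen after 30 min at room temperature.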
Active calls of the source: *; [ ] = another dose, or the depositor's remark. Unless noted, the call rests on the fitted dose curve; in most records, active means well fitted curve in the direction sought with a large enough effect; inconclusive means small, poorly fitted or top-dose-only effect, or another doubt; inactive means no such curve, though single readings can be large; an effect the other way counts as inactive or inconclusive. Unless noted, on the % scale 0 is the no-effect control and ±100 the full control effect; potency means the concentration at half of the fitted maximal effect.

`CC(C)(C)C(=O)Cn1ncc(Cl)c(Cl)c1=O` gave TbPYK inhibitor 0%, LmPK inh 0%, RE007 growth inh -1%, Sm TGR block 40µM* and AMA1-RON2 inh 13%.
COc1cc(NC(=O)c2nn(C)c3c2COc2ccccc2-3)cc(OC)c1OC was read as TbPYK inhibitor 4% and Sm TGR block 32µM*.
`Oc1cc2c(cc1C(c1ccc(Br)cc1)N1CCCC1)OCO2` (stereo not drawn) gave TbPYK inhibitor 9%, LmPK inh -3%, RE007 growth inh inconclusive, Sm TGR block 0.71µM* and AMA1-RON2 inh inconclusive.
For c1ccc(Nc2cccc(Nc3ccccc3)c2)cc1 the results were TbPYK inhibitor -4%, LmPK inh 2%, RE007 growth inh inconclusive, Sm TGR block 35µM* and AMA1-RON2 inh inconclusive.
Screening CCc1cnc2c(c1SCC(=O)Nc1ccc(Cl)cc1)c(=O)n(C)c(=O)n2C returned TbPYK inhibitor -6% and Sm TGR block 5%.
For CCOC(=O)CSc1nnc(NCC(=O)OC(C)C)c(=O)[nH]1 the results were TbPYK inhibitor -25%, LmPK inh -1%, RE007 growth inh 12%, Sm TGR block 13µM* and AMA1-RON2 inh 29%.
`O=C(O)Cn1nnnc1-c1ccc(F)cc1` gave TbPYK inhibitor 1%, LmPK inh -1%, RE007 growth inh -4%, Sm TGR block inconclusive and AMA1-RON2 inh -4%.
Screening Cc1ccc(CSc2nc3ccc(NC(=O)C(C)C)cc3s2)cc1 returned TbPYK inhibitor 1% and Sm TGR block 1%.
For C[C@@]12CCC=C[C@H]1[C@H](c1ccccc1Br)N(Cc1ccccc1)C2=O the results were TbPYK inhibitor 4%, RE007 growth inh 2% and AMA1-RON2 inh -15%.
`CCOc1ccccc1NC1(c2ccccc2)C(=O)c2ccccc2C1=O` gave TbPYK inhibitor -5% and Sm TGR block 10%.
`CCCC1=[N+](CC(=O)c2ccccc2)CCn2cccc21` gave TbPYK inhibitor -4%, LmPK inh -5%, RE007 growth inh -6%, Sm TGR block -6% and AMA1-RON2 inh -4%.
Screening CCOC(=O)C1=C(Cc2ccc(C)cc2)C(=O)c2ccccc2C1=O returned LmPK inh -20% and Sm TGR block 8.9µM*.
Screening Cc1cc(=O)oc2ccc(OCC(=O)N(Cc3ccc(F)cc3)Cc3ccco3)cc12 returned TbPYK inhibitor 2%, LmPK inh -1%, RE007 growth inh -15%, Sm TGR block 18µM* and AMA1-RON2 inh -10%.
`O=C(Cn1c(=O)n2nc(-c3cccc(F)c3)nc2c2ccccc21)N1CCN(c2ccc(F)cc2)CC1` gave TbPYK inhibitor 2% and Sm TGR block 16%.
For CCCC(=O)N1CCN(c2nc3ccc(F)cc3s2)CC1 the results were TbPYK inhibitor -5% and Sm TGR block 0%.
Screening O=C1NC(=O)C(=Cc2ccc(N3CCOCC3)o2)C(=O)N1 returned TbPYK inhibitor -10%, LmPK inh -1%, RE007 growth inh -14%, Sm TGR block inconclusive and AMA1-RON2 inh 10%.
`COC(=O)c1ccc2nc(-c3ccco3)c(Cc3ccc(OC)cc3C)n2c1` gave TbPYK inhibitor 14µM*, RE007 growth inh -3% and AMA1-RON2 inh inconclusive.
`COc1cccc(-c2cn3nc(C)c(C)nc3n2)c1` gave TbPYK inhibitor -28%, LmPK inh 13µM*, RE007 growth inh inconclusive, Sm TGR block inconclusive and AMA1-RON2 inh 12%.
Screening NC(=S)N=Nc1ccc(NN=C(N)N)cc1 returned TbPYK inhibitor inconclusive, LmPK inh -6%, RE007 growth inh -20%, Sm TGR block 50µM* and AMA1-RON2 inh inconclusive.
CCc1cccc(C)c1NC(=O)Cn1ccn(-c2ccc(F)cc2)c(=O)c1=O was read as TbPYK inhibitor 1% and Sm TGR block -3%.
`CCCCc1nn2c(=O)cc(COC(=O)c3ccc(NC(=O)C4CCCCC4)cc3)nc2s1` gave TbPYK inhibitor 3% and Sm TGR block 0%.
`Cc1ccc(NC(=O)CSc2ccc(-c3ccco3)nn2)c(C)c1` gave TbPYK inhibitor -7%, LmPK inh -9%, RE007 growth inh -7%, Sm TGR block 28µM* and AMA1-RON2 inh -8%.
For CCCSc1nc2c([nH]c3ccccc32)c(=O)n1C the results were TbPYK inhibitor 2% and Sm TGR block 4%.
For CCOC(=O)C1(CCOc2ccccc2)CCN(Cc2ccncc2)CC1 the results were TbPYK inhibitor -4%, LmPK inh 2%, RE007 growth inh -10%, Sm TGR block 28µM* and AMA1-RON2 inh -8%.
`CCc1cc2c(=O)n(Cc3ccco3)c(SCC(=O)N(C)C3CCS(=O)(=O)C3)nc2s1` (stereo not drawn) gave TbPYK inhibitor inconclusive, LmPK inh 3%, RE007 growth inh 3%, Sm TGR block 32µM* and AMA1-RON2 inh 0%.
`O=C(c1ccc(CS(=O)(=O)c2ccc(Br)cc2)o1)N1CCOCC1` gave TbPYK inhibitor -2%, LmPK inh 5%, RE007 growth inh 15%, Sm TGR block 45µM* and AMA1-RON2 inh 8%.
Screening CCN(C(=O)Cn1nc(Cc2ccncc2)c2ccccc2c1=O)c1cccc(Cl)c1 returned TbPYK inhibitor -9% and Sm TGR block -1%.
Screening N#Cc1c(NC(=S)NC(=O)c2ccccc2)sc2c1CCC2 returned TbPYK inhibitor -12%, LmPK inh 1%, RE007 growth inh -2%, Sm TGR block 4µM* and AMA1-RON2 inh 77%.
`COc1cccc(OC)c1OC(=O)/C=C/c1ccc(C)o1` gave TbPYK inhibitor 0%, LmPK inh 0%, RE007 growth inh -9%, Sm TGR block 35µM* and AMA1-RON2 inh -18%.
Screening O=C1CC(c2ccc(O)c(O)c2)Oc2cc(O)cc(O)c21 (stereo not drawn) returned TbPYK inhibitor -22%, LmPK inh 8%, RE007 growth inh 4%, Sm TGR block 40µM* and AMA1-RON2 inh -15%.
`CC(C)(C)NC(=O)NC(=O)CN1CCN(c2ccc(O)cc2)CC1` gave TbPYK inhibitor inconclusive, LmPK inh 13µM*, RE007 growth inh -3%, Sm TGR block inconclusive and AMA1-RON2 inh 7%.
